Screening results from PubChem.
Sampled rows, rich in hits. Any-hit rate of the full collection: about 21%.
SARS PLP yeast = inhibitors of SARS-CoV papain-like protease in yeast; S. cerevisiae expressing SARS-CoV PLpro, growth rescue; Potency, µM (series often up to 32.9 µM), usual class: activators; actives 0.19% (n = 330,000); also: nearly all actives have a fitted effect of over 55% in size
Cycloheximide cs = counter-screen hit for Shiga toxin inhibitors, cycloheximide; cell reporter, cycloheximide protein synthesis inhibition counterscreen; max response, %; actives 12% (n = 300,000); in the data active = max response mostly above about 13%, no sharp cut-off; inactive = mostly below about 14%; also: read at 38.3 µM for the half of the compounds with a filed dose
Pf growth 96h = inhibits malaria parasite growth, 96 h | P. falciparum luciferase reporter growth, 96 h | actives 6.9% (n = 320,000) | Potency, µM (titrated, usually from 28.7 µM), actives largely listed as inhibitors | AID 504834; active = well fitted inhibition curve with a large enough effect; inconclusive = small, poorly fitted or top-dose-only effect, or another doubt; inactive = no such curve, though single readings can be large or run the other way
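Two parasite generations (96 h, 37 C, 5% CO2) of compound exposure in infected erythrocytes (0.05% parasitemia, 2% hematocrit). Luciferase-reporter P. falciparum; decreased luminescence indicates inhibited growth, aimed at apicoplast-acting delayed death.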
Pf growth 48h = inhibits P. falciparum growth in the first generation, 48 h. actives 5.9% (n = 310,000). Potency, µM (titrated, usually from 28.7 µM), actives largely listed as inhibitors. P. falciparum luciferase growth in erythrocytes, 48 h. AID 504832; active = well fitted inhibition curve with a large enough effect; inconclusive = small, poorly fitted or top-dose-only effect, or another doubt; inactive = no such curve, though single readings can be large or run the other way
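A one-generation exposure of luciferase-tagged malaria parasites in RPMI 1640/Albumax erythrocyte culture, 37 C and 5% CO2. Inhibition is inferred from decreased luminescence after adding detection reagent.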
Shiga inhibitor = inhibitors of Shiga toxin in Vero cells. AID 2315. inhibition, % at 38.7 µM. Vero cells, Shiga toxin protein synthesis inhibition reporter. actives 9.2% (n = 290,000); in the data active = inhibition mostly above about 28%, no sharp cut-off; inactive = mostly below about 43%
NS1 function inh = influenza NS1 inhibition | actives 0.4% (n = 270,000) | AID 2326 | Potency, µM (highest dose often 46.1 µM); also: actives are rising curves; nearly all actives have a fitted effect of over 50% in size
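S. cerevisiae expressing influenza A NS1, grown in glucose, washed, then diluted 1:100 into pH 6.0 -URA galactose medium with 23 nl compound. Growth recovery read as OD600; NS1-free strain serves as control.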
Each line names hits and unclear results; the compound was inactive in the other large screens. Unless noted, calls follow the shape of the full dose curve.

N[C@@H](Cc1ccc(O)cc1)C(=O)Nc1ccc2ccccc2c1	none (no result: Cycloheximide cs, Shiga inhibitor, NS1 function inh)
CN(C)Cc1c[nH]c2nc[nH]c(=O)c12	none (no result: SARS PLP yeast, Cycloheximide cs, Pf growth 96h, Pf growth 48h, Shiga inhibitor)
O=C(Nc1ccc(C(=O)NCCCN2CCCCC2)cc1)C1=CSCCO1	Pf growth 96h inconclusive
Cc1cc(Nc2cccc(Cl)c2Cl)n2ncnc2n1	Pf growth 96h inconclusive
COc1cc(/C=N/NC(=S)NC2CC3CCC2C3)ccc1O (stereo not given)	Cycloheximide cs 34.1, Pf growth 96h inconclusive
CCCCCn1nc(C(=O)N2CCc3ccccc32)c2ccccc2c1=O	Pf growth 96h inconclusive, Pf growth 48h 10.4µM (no result: Cycloheximide cs, Shiga inhibitor, NS1 function inh)
Nc1nnc(/C=C/c2ccccc2Cl)s1	Cycloheximide cs 36, Shiga inhibitor 47
Cc1ccc(S(=O)(=O)N2c3ccccc3NC(=O)CC2C)cc1 (stereo not given)	Pf growth 48h inconclusive
O=C1CC(NS(=O)(=O)c2cc(F)ccc2F)CN1c1cccc(F)c1 (stereo not given)	none (no result: Cycloheximide cs, Shiga inhibitor, NS1 function inh)
Cc1sc2nc(CN3CCCC3)nc(N3CCN(S(=O)(=O)c4ccccc4)CC3)c2c1C	Pf growth 96h 4.65µM, Pf growth 48h 10.4µM (no result: Cycloheximide cs, Shiga inhibitor, NS1 function inh)
C=C(C)C1CC=C(C)/C(=N/NC(=S)Nc2ccccc2)C1 (stereo not given)	SARS PLP yeast 10µM, Cycloheximide cs 21
Cc1cccc(NC(=O)CSc2nc(NS(=O)(=O)c3ccccc3)cc(=O)[nH]2)c1	Pf growth 96h 10µM
Cc1nc(Nc2ccncc2)c2oc3ccccc3c2n1	none (no result: Pf growth 48h)
COc1ccc(S(=O)(=O)NNC(=O)c2cc3cc4ccccc4nc3s2)cc1	Pf growth 48h inconclusive
COc1ccc(S(=O)(=O)N2CCC(C(=O)NCc3ccncc3)CC2)cc1C	none
COc1ccc(C2Nc3ccccc3C(=O)N2c2ccccc2)cc1CN1CCOCC1 (stereo not given)	Pf growth 96h inconclusive
CCn1c(C)nc2cc(N)ccc21	Cycloheximide cs 35.0
CC(C)C(NC(=O)c1ccccc1)c1nnc(SCC(=O)NC2CCCC2)n1C (stereo not given)	none
Cc1ncsc1CCOC(=O)c1ccc(Cl)cc1	Cycloheximide cs 35.1, Shiga inhibitor 69.1
CCOc1ccc(C(=O)OC2CC3CCC(C2)N3C)cc1 (stereo not given)	Cycloheximide cs 22, Pf growth 96h inconclusive
Cc1ccc(-n2c(SCC(=O)NCc3ccco3)nc3sc4c(c3c2=O)CC(C)(C)SC4)cc1	Pf growth 96h inconclusive
c1ccc(-c2nnc(CN3CCCCC3)o2)cc1	Cycloheximide cs 41, Shiga inhibitor 75
CCC(CC)c1nnc(NC(=O)C23CC4CC(CC(NC(C)=O)(C4)C2)C3)s1	Pf growth 96h inconclusive, Pf growth 48h inconclusive
CC(C)c1ncc([N+](=O)[O-])n1C	none (no result: SARS PLP yeast, Cycloheximide cs, Shiga inhibitor, NS1 function inh)
Fc1ccccc1OCCn1c(=S)[nH]c2ccccc21	SARS PLP yeast inconclusive, Cycloheximide cs 24.2, Pf growth 96h inconclusive, Shiga inhibitor 27.8
Fc1cccc(Cc2noc(CN3CCCCC3c3ccccn3)n2)c1 (stereo not given)	Cycloheximide cs 34.9, Pf growth 96h 8.28µM
O=[N+]([O-])c1cccc(-c2csc(Nc3ccccc3)n2)c1	Cycloheximide cs 68.1, Pf growth 96h inconclusive, Shiga inhibitor 90.6
Cc1ccsc1/C=N\Nc1cn[nH]c(=O)c1Cl	Cycloheximide cs 31 (no result: NS1 function inh)
CCOCCCNC(=S)Nc1ccc2nc(N3CCCC3)cc(C)c2c1	Pf growth 48h 12µM
COc1cc(C(=O)OC(C)CN2C(C)CCCC2C)cc(OC)c1OC (stereo not given)	none
COCCc1ncc(CN2CCCCC2C(=O)Nc2ccc(Oc3ccccc3)nc2)cn1 (stereo not given)	none
CCCCCn1nc(C(=O)OCc2nnc(-c3ccccc3)o2)c2ccccc2c1=O	none (no result: Cycloheximide cs, Shiga inhibitor, NS1 function inh)
C/C(=N\NC(=O)C1CCCC1)c1ccc(Cl)c(Cl)c1	none
Cc1cc(C(=O)COC(=O)c2ccc3c(c2)OCO3)c(C)n1Cc1cccs1	Cycloheximide cs 54, Shiga inhibitor 128
CCn1c(SCC(=O)c2ccccc2)nc2sc3c(c2c1=O)CCN(C)C3	Cycloheximide cs 12, Pf growth 96h 2.9µM, Pf growth 48h inconclusive, Shiga inhibitor 70
c1ccc(-c2nnc(-c3ccccn3)nc2NC2CCCCC2)cc1	Pf growth 48h 0.93µM (no result: Pf growth 96h)
C=CCn1c(NC(=O)c2ccccc2)nc2ccccc21	Cycloheximide cs 42.7, Pf growth 96h 11.7µM, Pf growth 48h inconclusive, Shiga inhibitor 52.8
COc1ccc2cc(-c3csc(-c4cccnc4)n3)ccc2c1	Cycloheximide cs 26, NS1 function inh inconclusive (no result: Pf growth 96h)
CCOc1cccc(-c2cc(-c3n[nH]c(=S)n3CC)c3ccccc3n2)c1	Pf growth 96h 12µM, Pf growth 48h 13µM
COc1ccc(/C=C/C(=O)NC(=S)NNC(=O)c2cccnc2)cc1	Pf growth 96h inconclusive
CC1CCN(Cc2c(O)ccc3c(=O)c(-c4nc5ccccc5s4)c(N)oc23)CC1	Pf growth 96h inconclusive, Pf growth 48h 0.26µM
CCN1CCN(c2ccc(S(=O)(=O)N3CCCCC3)cc2NC(=O)c2cccc(C)c2)CC1	Pf growth 96h inconclusive, Pf growth 48h 12µM (no result: Cycloheximide cs, Shiga inhibitor, NS1 function inh)
CNc1nc(N2CCc3ccccc32)ncc1F	Cycloheximide cs 38.9, Shiga inhibitor 104.6 (no result: Pf growth 96h)
NCC(c1ccccc1Cl)c1c[nH]c2ccccc12 (stereo not given)	Pf growth 96h inconclusive, Pf growth 48h 9.3µM
COc1cc2c(cc1OC)C1C(C(=O)Nc3ccccc3N3CCN(C)CC3)c3ccccc3C(=O)N1CC2 (stereo not given)	none
CC(C)(CC(=O)O)CC(=O)N1CCCN(c2nccc(C(F)(F)F)n2)CC1	none
Cc1cccc(Nc2nc(N)nc(CN3CCN(Cc4ccc5c(c4)OCO5)CC3)n2)c1	Pf growth 96h 13µM, Pf growth 48h inconclusive
O=C(/C=C/c1ccc(O)c([N+](=O)[O-])c1)c1ccc2ccccc2c1	Pf growth 96h inconclusive, Pf growth 48h inconclusive
O=C(COc1cccnc1[N+](=O)[O-])c1ccc(Cl)s1	Cycloheximide cs 17.7
Cc1ccc(C(=O)NCCN2C3=NC[C@H](C)N3C[C@H]2Cc2ccc(O)cc2)cc1Br	Pf growth 96h 13.1µM, Pf growth 48h inconclusive
COC(=O)c1cn(C(=O)c2cccc(C)c2)c2ccccc12	Pf growth 96h inconclusive
COc1cc(/C=C(/C#N)c2ccc(C)cc2)ccc1Oc1ccc([N+](=O)[O-])cn1	Pf growth 48h inconclusive
O=C(CNC(=O)c1ccc2c(c1)OCCO2)N/N=C/c1ccc([N+](=O)[O-])cc1	none
Clc1ccc(COn2c(-c3ccc(Cl)cc3)nc3ccccc32)cc1	Pf growth 96h inconclusive, Pf growth 48h inconclusive
CNc1ccc(/C=C/C(=O)c2ccc(C)cc2)cc1[N+](=O)[O-]	Pf growth 96h 12µM
CC12CCC(C(=O)Nc3ccccc3)(C(Br)C1=O)C2(C)C (stereo not given)	Pf growth 96h inconclusive
Cc1nc(NC(=O)c2ccccc2)sc1-c1csc(NCCc2ccccc2)n1	Pf growth 96h 4.1µM (no result: Pf growth 48h)
O=C1CC(=O)CC(c2ccccc2)C1	none (no result: NS1 function inh)
CCc1c2c(nc3ccc(OC(=O)N4CCC(N5CCCCC5)CC4)cc13)-c1cc3c(c(=O)n1C2)COC(=O)C3(O)CC (stereo not given)	none (no result: SARS PLP yeast, Pf growth 96h, Pf growth 48h, NS1 function inh)
Nc1ccc(Nc2nc3ccccc3[nH]2)cc1	Pf growth 48h inconclusive
